Screening data: PubChem, several laboratories
SMARCA2 act – SMARCA2 (BRM) function activators, primary screen, cell-based, luminescence, high throughput | MG213 cells, MMTV-luciferase reporter, dexamethasone, overnight | 370,000 compounds, 1% hits | AID 652017, 2013 | activation, % at 9.1 µM; in the data active = activation above about 7.8%
FXN GAA850 act – FXN promoter activators, primary screen, cell-based, luciferase luminescence, HEK293 lucGAA850; activation, % at 6 µM; HEK293 lucGAA850 FXN promoter luciferase reporter, 24 h; percent of 10 µM SAHA response; 360,000 compounds, 0.56% hits; AID 540364, 2011;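 active = activation above the average of all compounds screened plus 3 SD, cutoff fixed separately per campaign, cut at about 7.5% in these data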
Hsp70 act – Hsp70 transcriptional activators, primary screen, cell-based, HeLa, Hsp70 promoter luciferase, luminescence, 10 µM | HeLa Hsp70 promoter luciferase reporter; scaled: vehicle 0, proteasome-inhibitor control 100% | activation, % at 10 µM | 200,000 compounds, 0.04% hits | AID 1203, 2008;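 active = activation above the mean across all tested compounds plus 3 SD, cutoff set per campaign, cut at about 5.5% in these data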
GalR3 antag – GalR3 antagonists in HEK293 cells, primary screen, cell-based, fluorescence readout. Galanin receptor type 3 (Homo sapiens), O60755. HEK293 GalR3-CNG cAMP membrane potential fluorescence; galR3 body fused to GalR1 C-terminus. inhibition, % at 3 µM. 360,000 compounds, 0.44% hits;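 active = inhibition above the screen-wide average plus 3 SD, cut at about 13% in these data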;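 also: forskolin and galanin both at EC90 stimulate the cells; cAMP rise reported by CNG channel membrane potential dye signal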
Target sequence (O60755 1-299 limits assumed): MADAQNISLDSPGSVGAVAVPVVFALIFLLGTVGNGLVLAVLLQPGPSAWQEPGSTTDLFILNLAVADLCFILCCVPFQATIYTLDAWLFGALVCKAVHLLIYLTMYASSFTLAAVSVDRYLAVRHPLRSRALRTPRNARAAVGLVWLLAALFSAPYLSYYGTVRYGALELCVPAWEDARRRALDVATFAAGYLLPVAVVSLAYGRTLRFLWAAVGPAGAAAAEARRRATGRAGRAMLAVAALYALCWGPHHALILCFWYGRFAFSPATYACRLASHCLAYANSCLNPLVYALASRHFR
HIF act – HIF pathway transcriptional activators, primary screen, cell-based, U2OS HRE-luciferase, luminescence | U2OS HRE-luciferase reporter; normalized: DMSO 0%, desferrioxamine 100% | activation, % at 7.5 µM (by protocol) | 300,000 compounds, 0.32% hits;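 active = mean activation of at least 10% of the iron chelator positive control signal, with at least half of replicates also reaching 10%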
GAA30 counter – GAA30 FXN promoter activators, confirmation, counter-screen for GAA850 frataxin promoter activator project, cell-based, luminescence, HEK293, lucGAA30, triplicate. shares compounds with FXN GAA850 act. HEK293 lucGAA30 FXN promoter luciferase, 24 h; DMSO = 0%, 5 µM ipriflavone = 100%. activation, % at 6 µM. 1,900 compounds, 66% hits;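 active = mean activation above the mean of solvent-only control wells plus 3 SD, cut at about 22% in these data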;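 also: counterscreen of GAA850 promoter hits where activity marks nonselective or luminescence artifacts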
FXN GAA850 conf – FXN GAA850 promoter activators in reporter cells, confirmation, cell-based, luminescence, HEK293 lucGAA850, triplicate | shares compounds with FXN GAA850 act | HEK293 lucGAA850 FXN promoter luciferase reporter, 24 h; 100% = activation by SAHA | activation, % at 6 µM | 1,900 compounds, 86% hits | AID 588351, 2011;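 active = mean activation above a set limit taken from the primary screen, cut at about 8% in these data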
Of the large screens only hits and unclear results are named; the others gave an inactive call (follow-up assays come after a bar, where shown). Most compounds without a hit are left out; they make up all but 2.2% or so of the library.

Nc1[nH]c2cc(C(F)(F)F)ccc2c1C(=O)N1CCN(CCc2ccccc2)CC1	none (no result: FXN GAA850 act, Hsp70 act, GalR3 antag, HIF act)
CCCC(=O)OC[C@H]1CN(C2CCCC2)S(=O)(=O)c2c(Oc3ccc(F)cc3)cccc2O1	none (no result: FXN GAA850 act, Hsp70 act, HIF act)
C[C@H]1c2cccc(O)c2C(O)=C2C(=O)[C@]3(O)C(O)=C(C(N)=O)C(=O)[C@@H](N(C)C)C3[C@@H](O)C21 (stereo not given in full)	FXN GAA850 act 16 (no result: Hsp70 act) | GAA30 counter inactive | FXN GAA850 conf inactive
COC(=O)[C@]12C[C@H](CC(=O)N3CCN(C(=O)C4CC4)CC3)C(=O)N(Cc3cccc4ccccc34)C1=C[C@H](C(C)C)O[C@@H]2C1CC1	none (no result: FXN GAA850 act, Hsp70 act, GalR3 antag, HIF act)
CCC(C)NC(=O)C1CCN(S(=O)(=O)c2ccc3[nH]c(=O)oc3c2)CC1 (stereo not given)	none (no result: FXN GAA850 act, Hsp70 act, GalR3 antag, HIF act)
CCOC(=O)/C=C/COc1ccccc1[N+](=O)[O-]	FXN GAA850 act 8.3 | GAA30 counter 89 | FXN GAA850 conf 27
Cc1cccc2cc(/C=N/Nc3ccc(C(=O)O)cc3)c(Cl)nc12	FXN GAA850 act 12 (no result: Hsp70 act) | GAA30 counter 128 | FXN GAA850 conf 49
CC[C@@]1(C(=O)OC)N[C@H](CN(C)C(=O)Nc2ccc(OC)cc2)[C@@H]2C(=O)N(Cc3ccccc3)C(=O)[C@@H]21	FXN GAA850 act 17 (no result: Hsp70 act, HIF act) | GAA30 counter 84 | FXN GAA850 conf 24
Cc1ccc2nc(N/N=C/c3ccco3)cc(C)c2c1	FXN GAA850 act 8.2 | GAA30 counter 104 | FXN GAA850 conf 44
Cc1ccc(O)c(C(C)c2c[nH]c3ccccc23)c1 (stereo not given)	none (no result: FXN GAA850 act, Hsp70 act, GalR3 antag, HIF act)
O=c1c2ccccc2n(Cc2ccccc2)n1[C@@H](Cc1ccccc1)Cn1cc(C2CCCC2)nn1	none (no result: FXN GAA850 act, Hsp70 act, GalR3 antag, HIF act)
Clc1ccc(CSc2ccc(-c3ccco3)nn2)cc1	none
COc1ccccc1NC(=O)c1coc(=O)c(Br)c1	FXN GAA850 act 7.9 (no result: Hsp70 act) | GAA30 counter 129 | FXN GAA850 conf 69
CCOC(=O)N1CCN(C(=O)c2ccc(NS(C)(=O)=O)cc2)CC1	FXN GAA850 act 9.4 | GAA30 counter 27 | FXN GAA850 conf 17
CCCN1CCCCC(NC(=O)COCc2ccccc2)C1=O (stereo not given)	none (no result: FXN GAA850 act, Hsp70 act, HIF act)
CCN(CC)CCCNC(=O)CSc1nnc(-c2ccncc2)n1-c1ccc(OC)cc1	none (no result: FXN GAA850 act, Hsp70 act, GalR3 antag, HIF act)
O=C(NCc1ccco1)c1cccnc1-c1nc2ccccc2s1	none
COc1ccc(NC(=O)CSCC(=O)Nc2cc(Cl)ccc2N2CCCC2)cc1	FXN GAA850 act 8.5 (no result: Hsp70 act) | GAA30 counter inactive | FXN GAA850 conf inactive
COC(=O)c1ccc(CSc2nc3ccccc3c(=O)n2-c2ccccc2)o1	FXN GAA850 act 15.6 | GAA30 counter inactive | FXN GAA850 conf 12.4
CCN(CC)C(=O)CSc1nnc(-c2ccccn2)n1C	none (no result: FXN GAA850 act, Hsp70 act, GalR3 antag, HIF act)
C=CCNC(=O)CN(C(=O)Cc1cccc(OC(F)(F)F)c1)c1cccc(Br)c1	none (no result: FXN GAA850 act, Hsp70 act, GalR3 antag, HIF act)
CCOc1ccc2cc(C#N)c(SCC(=O)N3CCOCC3)nc2c1	FXN GAA850 act 9.7 | GAA30 counter 133 | FXN GAA850 conf 46
CC1(C)CC(=O)C=C(Nc2ccccc2NC(=O)c2cc(F)ccc2F)C1	none (no result: FXN GAA850 act, Hsp70 act, GalR3 antag, HIF act)
Cc1nc(NC(=O)c2oc3ccccc3c2C)sc1C(=O)N(C)C	FXN GAA850 act 7.8 | GAA30 counter 112 | FXN GAA850 conf 36
O=C(C=Cc1ccccn1)c1ccccc1O	FXN GAA850 act 8.5 (no result: Hsp70 act, HIF act) | GAA30 counter inactive | FXN GAA850 conf 26
CCN=C1NC(CCc2ccccc2)C(C(=O)OC)=C(C)N1Cc1ccccc1C(F)(F)F (stereo not given)	none (no result: FXN GAA850 act, Hsp70 act, HIF act)
O=C(Nc1ccc2c(c1)OCCO2)c1ccc(Cl)c(S(=O)(=O)N2CCOCC2)c1	none
N=c1c(C(=O)NCC2CCCO2)cc2c(=O)n3ccccc3nc2n1C1CCCC1 (stereo not given)	none (no result: Hsp70 act)
COc1ccccc1-c1cc(C(F)(F)F)nc(S(=O)(=O)CCCC(=O)Nc2cc(C)on2)n1	none
O=C(N/N=C/C(Br)=C/c1ccccc1)c1cc(-c2ccco2)[nH]n1	FXN GAA850 act 8.3 | GAA30 counter inactive | FXN GAA850 conf 13
CC(=O)C1=C(NC(=O)c2ccc(F)cc2)CC2C1C2(C)C (stereo not given)	none
CCN(C[C@H]1N[C@@](CC)(C(=O)OC)[C@H]2C(=O)N(Cc3ccccc3)C(=O)[C@@H]12)S(=O)(=O)c1ccc(C)cc1	FXN GAA850 act 10 (no result: Hsp70 act, HIF act) | GAA30 counter inactive | FXN GAA850 conf 8.1
CCCCOc1ccc(C(=O)NC2CCCCN(C(C)C)C2=O)cc1 (stereo not given)	none (no result: FXN GAA850 act, Hsp70 act, GalR3 antag, HIF act)
COC(=O)[C@@]12CCCCC3=C1N(CCC3)C(=O)[C@H]2CC(=O)NCc1ccc(OC)c(OC)c1	none (no result: FXN GAA850 act, Hsp70 act, GalR3 antag, HIF act)
CCOc1ccccc1C(=O)N/N=C/c1c[nH]c2ccccc12	FXN GAA850 act 8.2 | GAA30 counter 27 | FXN GAA850 conf 8.9
CCCc1nnc2n1N=C(c1ccc(OC)c(OC)c1)CS2	FXN GAA850 act 12.4 | GAA30 counter 35.3 | FXN GAA850 conf 13.0
Nc1ccc(-c2nc3ccc(N)cc3[nH]2)cc1	none
O=C(O)c1ccc(-c2nc(-c3ccc(Cl)cc3Cl)cs2)cc1	FXN GAA850 act 8.2 | GAA30 counter 112.6 | FXN GAA850 conf 43.6
CCN(C(=O)[C@@H](C1CC1)[C@@H](O)c1ccc(Cl)cc1)c1ccccc1	none (no result: FXN GAA850 act, Hsp70 act, GalR3 antag, HIF act)
C#CCNC(=O)C[C@@H]1C[C@@](CCC(=O)OCC)(C(=O)OCC)C2=CCCCN2C1=O	none (no result: FXN GAA850 act, Hsp70 act, GalR3 antag, HIF act)
O=C(Nc1ccccc1-c1ccccc1)c1cnccn1	FXN GAA850 act 9.0 | GAA30 counter 41 | FXN GAA850 conf 22
COc1ccc(C2=CC(=O)N(Nc3ccccc3)C2=O)cc1	FXN GAA850 act 8.2 | GAA30 counter 25.1 | FXN GAA850 conf 11.0
Cc1ccc(C(=O)Nc2ncc(Cc3ccc(SC(F)F)cc3)s2)cc1	FXN GAA850 act 7.6 | GAA30 counter inactive | FXN GAA850 conf 37
COc1ccc(NC(=S)Nc2ccccn2)c(OC)c1	FXN GAA850 act 8.1, HIF act inconclusive | GAA30 counter 107 | FXN GAA850 conf 46
COc1ccc(C2N(c3ccc(Cl)cc3)C(=O)C3CCCN32)cc1 (stereo not given)	FXN GAA850 act 13 | GAA30 counter inactive | FXN GAA850 conf inactive
CSc1nc(N)nc(SC2C=CCCC2)c1C#N (stereo not given)	FXN GAA850 act 13 | GAA30 counter 41 | FXN GAA850 conf 22
